Source: PubChem BioAssay (National Center for Advancing Translational Sciences (NCATS))
IL1B secr inh = blocks inflammasome-driven IL-1 beta release | activity change, % at 57.5 µM | THP-1 LPS/ATP IL-1B secretion, AlphaLISA, 16 h; active compounds read low | AID 743279 | hit rate 4.7% among 360,000; in the data active = activity change below about -50%; inconclusive = mostly about -30% to -49%; note: % is set by controls: 0 for no effect and ±100 for the full control effect
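THP-1 cells pretreated 1 hr with compounds (up to 57.5 uM final), then stimulated with LPS (250 ng/mL final) plus ATP (1.25 mM final); secreted IL-1B measured by AlphaLISA after 16 hr, decreased signal indicating inhibition.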
DT40 TDP1 no CPT = qHTS for Inhibitors of human tyrosyl-DNA phosphodiesterase 1 (TDP1): qHTS in cells in absence of CPT | AID 686978, 2013 | hit rate 15% among 420,000 | DT40 Tdp1-/- hTDP1 cells, no CPT, ATP luminescence, 48 h | Potency, µM (highest dose often 46.2 µM), without a hit: at the top dose activity change, negative = growth inhibition, most hits filed as inhibitors; note: potency is the fitted concentration of half-maximal effect; % is set by controls: 0 for no effect and ±100 for the full control effect; nearly all actives have a fitted effect of over 55% in size
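Growth kinetics read by CellTiter-Glo luminescence after ≥48 hr at 37 °C. Cells: DT40 Tdp1-/- stably carrying human TDP1, 400 per well, compound exposure in the absence of CPT (DMSO vehicle).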
TDP1 inh = inhibitors of human tyrosyl-DNA phosphodiesterase TDP1; recombinant TDP1, AlphaScreen DNA substrate cleavage; Potency, µM (series often up to 130 µM), for inactives: at the top dose activity change, negative = inhibition, most hits filed as inhibitors; Q9NUW8; hit rate 0.28% among 350,000; note: potency is the fitted concentration of half-maximal effect; % is set by controls: 0 for no effect and ±100 for the full control effect; nearly all actives have a fitted effect of over 40% in size
Target sequence (Q9NUW8 whole entry, looked up): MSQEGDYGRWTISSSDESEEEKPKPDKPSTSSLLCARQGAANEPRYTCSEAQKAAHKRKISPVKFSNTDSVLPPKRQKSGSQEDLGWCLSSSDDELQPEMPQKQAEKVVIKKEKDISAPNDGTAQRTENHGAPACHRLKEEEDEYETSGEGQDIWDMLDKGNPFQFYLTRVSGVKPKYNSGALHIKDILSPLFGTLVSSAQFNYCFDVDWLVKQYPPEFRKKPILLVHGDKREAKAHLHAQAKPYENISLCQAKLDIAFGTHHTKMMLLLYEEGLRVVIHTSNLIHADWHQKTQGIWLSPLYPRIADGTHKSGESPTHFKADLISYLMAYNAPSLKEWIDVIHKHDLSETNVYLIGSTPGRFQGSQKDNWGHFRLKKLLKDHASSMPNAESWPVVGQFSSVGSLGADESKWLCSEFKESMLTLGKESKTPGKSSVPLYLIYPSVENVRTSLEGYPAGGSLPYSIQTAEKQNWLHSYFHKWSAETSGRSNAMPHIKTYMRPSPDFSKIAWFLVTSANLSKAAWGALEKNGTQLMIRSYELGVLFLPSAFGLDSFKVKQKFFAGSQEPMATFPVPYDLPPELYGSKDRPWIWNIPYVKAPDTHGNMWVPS
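AlphaScreen read-out: signal falls as enzyme removes the 3' tyrosine-FITC from a 5'-biotinylated DNA oligo (15 nM, 5 min, RT). Enzyme was E. coli-made recombinant Tdp1 at 1 nM, exposed to compound for 15 min beforehand; beads 10 ug/ml, 10 min.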
HepG2 viability = counter-screen for TGF-b inhibitors: cytotoxicity in HepG2 cells. HepG2 CAGA-GFP viability, ATP luminescence, 18 h. hit rate 0.76% among 410,000. Potency, µM (top dose mostly 46.1 µM), for the others: top-dose activity change, negative = cytotoxicity, hits mostly cytotoxic. AID 588856; note: potency is the fitted concentration of half-maximal effect
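CellTiter-Glo luminescence gave cytotoxicity after 18 hours at 37 degrees C. The cells were HepG2 CAGA-GFP in 1% FBS DMEM, stimulated with 500 pg/mL TGF-beta after compound addition. %Activity was normalised to no-cell wells (complete cell-killing) and DMSO (no toxicity), and curves were fitted and classified.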
TGFb SMAD3 inh = TGF-b pathway inhibition. HepG2 CAGA-GFP TGF-b/SMAD3 reporter, GFP fluorescence, 18 h; TGF-beta stimulated, 500 pg/mL final. Potency, µM (top dose mostly 46.1 µM), for the others: top-dose activity, negative = inhibition, usual class: inhibitors. hit rate 1.2% among 410,000; note: potency is the fitted concentration of half-maximal effect; % is set by controls: 0 for no effect and ±100 for the full control effect; nearly all actives have a fitted effect of over 65% in size
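HEPG2 CAGA-GFP reporter cells (1000/well, DMEM with 1% FBS) received compounds, then recombinant TGF-beta at 500 pg/mL final for 18 hours at 37 degrees C. Per-cell GFP summed per well was normalised to unstimulated and stimulated DMSO controls before curve fitting.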
TDP1 cell CPT = growth inhibition of DT40 Tdp1-/-;hTDP1 cells with camptothecin (screen for TDP1 inhibitors); chicken DT40 Tdp1-/-;hTDP1 cells + 20 nM CPT, ATP luminescence, 48 h; Potency, µM (doses to about 46.2 µM), without a hit: at the highest dose activity change, negative = growth inhibition, actives largely listed as inhibitors; hit rate 12% among 420,000; AID 686979; note: potency is the fitted concentration of half-maximal effect; % is set by controls: 0 for no effect and ±100 for the full control effect; nearly all actives have a fitted effect of over 55% in size
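Cell growth measured by CellTiter-Glo luminescence after a minimum 48 h, 37 C compound exposure with 20 nM CPT in Tdp1-knockout DT40 cells stably expressing hTDP1, seeded 400/well; qHTS titration format.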
* marks the source's active call; other numbers are inactive results; i = inactive; u = inconclusive; x = not tested or not shown; [ ] = dose if it differs, or a comment. Compounds with a hit are over-represented: about 19% of the library has one in this group of screens. Unless noted, calls come from the whole dose curve; as a rule, active = well fitted curve in the direction sought with a large enough effect; inconclusive = small, poorly fitted or top-dose-only effect, or another doubt; inactive = no such curve, though single readings can be large; an effect the other way counts as inactive or inconclusive.

SMILES | IL1B secr inh | DT40 TDP1 no CPT | TDP1 inh | HepG2 viability | TGFb SMAD3 inh | TDP1 cell CPT
COc1ccc(S(=O)(=O)N2CCN(c3ccccn3)CC2)cc1OC | 41.4 | -27.7% | 0.0% | -19.0% | 2.2% | -21.2%
CS(=O)(=O)N(CC(=O)NCc1ccccc1Cl)C1CCCCC1 | 1.4 | u | 5.1% | 2.6% | -3.3% | -13.0%
COc1ccc(NS(=O)(=O)c2ccc3c(c2)CCN3C(=O)C2CC2)cc1OC | x | 5.17µM* | 2.3% | -17.3% | -6.6% | 8.2µM*
O=C1NC(Cc2c[nH]c3ccccc23)C(=O)N1Cc1ccc(CN2C(=O)NC(Cc3c[nH]c4ccccc34)C2=O)cc1 (stereo not drawn) | -13.6 | 23.1µM* | 2.7% | -41.5% | u | u
CC(C)CC(=O)Nc1nnc(SCc2cc(=O)n3ccccc3n2)s1 | x | u | 0.0% | -5.9% | -12.7% | u
O=C(NCCc1ccccc1)C1CCCN(c2ncnc3c2nc2n3CCCCC2)C1 (stereo not drawn) | 25.2 | u | 4.9% | -4.6% | -7.1% | u
CC(C)(C)N(Cc1ccccc1)C(=O)CN1C(=O)c2ccccc2C1=O | -11.4 | -0.3% | x | -3.0% | 13.5% | 3.4%
CC(C)CC(COCc1ccc([N+](=O)[O-])cc1)N1CCN(C(=O)c2ccc(C(F)(F)F)cc2)CCC1=O (stereo not drawn) | u | u | -6.6% | -3.9% | u | 18.4µM*
COCC(C)NC(=O)C(C)N1c2cccc3cccc(c23)S1(=O)=O (stereo not drawn) | 11.2 | u | 20µM* | -3.8% | -6.3% | -2.1%
Cc1cnn(C(=S)NCc2ccco2)c1 | 1.4 | u | -6.8% | -27.8% | -15.2% | 18.4µM*
COc1cc(C(=O)Nc2sc3c(c2C(N)=O)CCC(C)C3)cc(OC)c1OC (stereo not drawn) | x | -14.6% | 1.3%[12.3 µM] | -2.7% | -3.5% | u
Cc1onc(-c2ccccc2)c1C(=O)OCC(=O)Nc1ccc(Cl)cc1 | 0.0 | u | -1.5%[56.1 µM] | -33.5% | -23.8% | u
CCCOc1ccccc1NC(=O)/C=C/C(N)=O | -6.2 | 2.51µM* | 2.2% | -30.9% | u | 1.26µM*
CCn1c(=O)c2ccccc2n2c(SCC(N)=O)nnc12 | -0.5 | 1.3% | 4.6% | 2.2% | 4.0% | -0.1%
CCOc1ccc(NC(=O)c2ccc(F)c(S(=O)(=O)N3CCCC3)c2)cc1 | 47.7 | 11.6µM* | x | -6.7% | -12.2% | 9.2µM*
Cc1ccccc1C(=O)N1CCC(C(=O)Nc2ccc(S(=O)(=O)N3CCCCC3)cc2)CC1 | i | 11.6µM* | 6.4% | 20.3% | -16.3% | 16.4µM*
O=C(COC(=O)/C=C/c1cccs1)Nc1nc(-c2ccccc2)cs1 | -12.6 | 13µM* | 1.1% | -39.0% | -18.6% | 16.4µM*
CSC[C@H]1CN(CCc2ccccc2)C(=O)[C@@H]1CC(=O)Nc1ccc(Br)cc1 | -13.3 | u | x | -23.9% | -13.9% | u
Cc1ccc(OC(C)C(=O)N2CCN(c3ccccn3)CC2)cc1 (stereo not drawn) | 11.0 | -21.2% | x | -3.5% | -6.6% | 7.3%
CCCCCCN1C[C@@H](n2cc(C3CC3)nn2)[C@H](O)C[C@@H]1c1ccc(OC)cc1 | u | 14.6µM* | x | -7.1% | u | 18.4µM*
CCOc1ccc(NC(=O)c2c(NC(=O)CN3CCN(C)CC3)sc3c2CCC3)cc1 | x | x | 1.6% | x | x | x
CC(=O)Nc1sc(C)c(C)c1C(=O)OCC(=O)Nc1cccc(C)c1 | -59.3* | 16.4µM* | 0.6% | -12.6% | u | 16.4µM*
CCc1ccc(OCC(=O)NNC(=O)c2cnccn2)c(Br)c1 | 0.0 | 8.2µM* | 3.8% | -3.8% | -3.7% | 5.8µM*
